Screens: PubChem BioAssay, National Center for Advancing Translational Sciences (NCATS)
An excerpt weighted towards active compounds, which were near 11% of everything screened.
Pf growth 96h: P. falciparum growth inhibition at 96 hour, primary screen for plastid delayed-death inhibitors; P. falciparum luciferase reporter growth, 96 h; Potency, µM (series often up to 28.7 µM), for inactives: top-dose activity change, negative = inhibition, actives largely listed as inhibitors; 6.9% of 320,000 active; note: % is set by controls: 0 for no effect and ±100 for the full control effect
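P. falciparum expressing integrated firefly luciferase, in erythrocytes at 2% hematocrit, 0.05% parasitemia, incubated with compounds 96 h at 37 C, 5% CO2. Growth inhibition read as loss of luminescence; two-generation exposure targets delayed-death apicoplast inhibitors.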
Sm TGR block: S. mansoni TGR enzyme inhibition; Q962Y6; purified TGR, DTNB reduction, TNB absorbance 405 nm; Potency, µM (top dose mostly 114 µM), for the others: top-dose activity change, negative = inhibition, hits mostly inhibitors; 3% of 360,000 active; AID 485364; note: % is set by controls: 0 for no effect and ±100 for the full control effect; nearly all actives have a fitted effect of over 60% in size
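TGR 20 nM + NADPH 100 uM (dispensed conc.), cpd preinc 15 min RT; start with NADPH (500 uM addition) then DTNB (15 mM addition). Kinetic TNB absorbance, 405 nm filter. Four-parameter Hill fit across titration.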
NS1 inh: inhibitors of influenza NS1 protein function; 0.4% of 270,000 active; Potency, µM (top dose mostly 46.1 µM), without a hit: at the top dose activity, positive = more growth; AID 2326; calls by dose curve; note: actives are rising curves; nearly all actives have a fitted effect of over 50% in size
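A cell-based growth assay was used: compounds that relieve NS1-induced slow growth of budding yeast raise OD600. Assay medium was yeast nitrogen base with ammonium sulphate and -URA supplement, pH 6.0, with 2% galactose.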
AMA1-RON2 inh: inhibitors of Plasmodium falciparum AMA1-RON2 interaction. AlphaScreen AMA1-biotinylated RON2 peptide binding. Potency, µM (doses to about 58.2 µM), without a hit: at the top dose activity change, negative = inhibition, usual class: inhibitors. 0.2% of 360,000 active. AID 720542;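 note: 0% = vehicle wells and -100% = peptide control; nearly all actives have a fitted effect of over 45% in size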
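AMA1 (3D7) with his tag at 25 nM final met compounds first, then biotinylated RON2 peptide at 25 nM; detection used donor plus acceptor beads, 10 µg/mL apiece, read by AlphaScreen after 30 min at room temperature.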
Pf growth 48h: inhibits P. falciparum growth in the first generation, 48 h | P. falciparum luciferase growth in erythrocytes, 48 h | Potency, µM (titrated, usually from 28.7 µM), for the others: at the top dose activity change, negative = inhibition, actives largely listed as inhibitors | 5.9% of 310,000 active | AID 504832; note: % is set by controls: 0 for no effect and ±100 for the full control effect
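A one-generation exposure of luciferase-tagged malaria parasites in RPMI 1640/Albumax erythrocyte culture, 37 C and 5% CO2. Inhibition is inferred from decreased luminescence after adding detection reagent.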
* marks the source's active call; other numbers are inactive results; i = inactive; ? = inconclusive; . = not tested or not shown; [ ] = another dose, or the depositor's remark. Unless noted, calls come from the whole dose curve; as a rule, active = well fitted curve in the direction sought with a large enough effect; inconclusive = small, poorly fitted or top-dose-only effect, or another doubt; inactive = no such curve, though single readings can be large; an effect the other way counts as inactive or inconclusive. Potency is the fitted concentration of half-maximal effect.

SMILES | Pf growth 96h | Sm TGR block | NS1 inh | AMA1-RON2 inh | Pf growth 48h
C/C(CCc1oc2ccccc2c1-c1ccc(C)o1)=N/O | 19% | 20µM* | -41% | -20% | 7%
O=C(CSc1nnc2ccccn12)Nc1ccc(S(=O)(=O)N2CCOCC2)cc1 | 1% | -4% | 3% | -19% | -2%
Cc1nnc(NC(=O)CSc2ccc3nnc(-c4ccccn4)n3n2)s1 | ? | 1% | . | -22% | ?
Cc1c2cnn(CC(=O)NCC(C)c3ccccc3)c(=O)c2c(C)n1Cc1cccc(Cl)c1 (stereo not given) | . | -3% | . | . | .
COc1ccc2cc(C(N)=O)c(=Nc3ccccc3)oc2c1 | ? | 0% | . | 5% | 74%
Cc1csc(SCC(=O)NC2CCCC2)n1 | -15% | 1% | . | 12% | -18%
COc1cccc(CN2CCNC(=O)C2CC(=O)N(C)CCc2ccccn2)c1OC (stereo not given) | 12% | ? | 2% | . | 11%
CC(C)CN1CCC(=O)N(CCSc2ccccc2)CC1 | 325% | -12% | 10% | 0% | 231%
COc1ccccc1NC(=O)Cn1c(=O)n(-c2cccc(C(C)=O)c2)c(=O)c2c3c(sc21)CN(C(C)=O)CC3 | . | 8% | . | . | .
CN1CCc2nc(SCCOc3ccccc3)c(C#N)cc2C1 | . | ? | ? | -1% | -12%
Cc1ccc(OCC(=O)NC2CCS(=O)(=O)C2)c(C)c1 (stereo not given) | 5.9µM* | 3% | 0% | 8% | 8%
Cc1cc(C)cc(N=Cc2c(O)c3ccccc3oc2=O)c1 | ? | 3% | . | 6% | -13%
Cc1cc(S(=O)(=O)N2CCCCC2CCNC(=O)C(=O)NCc2cccnc2)ccc1F (stereo not given) | 13µM* | -8% | . | -7% | ?
COC(=O)[C@]1(Sc2ccc(OC)cc2)CC(=O)N[C@@H]1c1ccccc1 | . | . | . | 3% | .
N#CC1=C(N)C(C#N)(C#N)C(c2cccnc2)C2CN(C(=O)OCc3ccccc3)CC=C12 (stereo not given) | 9.3µM* | ? | 16% | -13% | ?
CC1(c2ccccc2)NC(=O)N(CC(=O)Nc2nc(-c3ccccn3)cs2)C1=O (stereo not given) | ? | 0% | . | -3% | -80%
COc1cccc(-c2nc(=S)c3c(n2Cc2ccco2)CCCC3)c1 | 10% | ? | 0% | 26% | ?
CN1C(=O)CSc2ccc(NC(=O)N3CCC(N4CCCCC4)CC3)cc21 | 12µM* | 0% | -2% | -5% | .
Cc1ccc(OP(N)(=O)Oc2ccc(C)cc2)cc1 | 5.9µM* | 9% | . | 3% | ?
COc1cc(/C=C/C(=O)OCC(=O)Nc2ccc(S(=O)(=O)N3CCCC3)cc2)ccc1O | 9.3µM* | ? | 15% | -19% | ?
COc1ccc(C(=O)N(C)c2ccccc2C(=O)NCCc2ccccc2)cc1 | ? | 7% | 4% | 0% | -14%
Cc1cc(C)c(NC(=S)N(CCc2ccncc2)C(C)C)c(C)c1 | -7% | -5% | . | 9% | 10µM*
[O-][N+]1=c2ccc(Nc3ccccc3)cc2=NC12CCCCC2 | . | -19% | -123% | ? | 9.3µM*
COc1ccccc1NC(=S)NC1CCCCCCCCCCC1 | ? | 11% | 2% | 94% | 1.5µM*
CCCOc1ccc(C(=O)NNC(=S)NC(=O)c2ccccc2)cc1 | 3.3µM* | 6% | -101% | 81% | 10µM*
SMILES | Pf growth 96h | Sm TGR block | NS1 inh | AMA1-RON2 inh | Pf growth 48h
COC(=O)C(Nc1ccccc1Cl)(c1cc(C)c(O)c(C)c1)C(F)(F)F (stereo not given) | . | 0% | -71% | 7% | 9.3µM*
COc1ccc(/C=N/NC(=O)c2ccc(O)cc2)cc1CN1CCCc2ccccc21 | 2.3µM* | -6% | ? | ? | ?
Cc1ccc2c(c1)[nH]c1c(N3CCN(Cc4ccc5c(c4)OCO5)CC3)ncnc12 | . | -1% | -69% | . | 2.9µM*
Cc1ccc2[nH]c(=O)c(CN(CCCO)C(C)c3nnnn3Cc3ccco3)cc2c1 (stereo not given) | -10% | -36% | -4% | -3% | 2.3µM*
O=C(CCC(=O)Nc1ccccc1Cl)NNC(=O)COc1ccc([N+](=O)[O-])cc1 | -6% | -3% | . | 79% | 13%
O=C(NCC(c1cccnc1)N1CCN(c2ccc(F)cc2)CC1)c1cccc(Cl)c1 (stereo not given) | 1% | -14% | -81% | 5% | 12µM*
CCN(CC)S(=O)(=O)c1ccc(C(=O)Oc2ccc3c(c2)OCO3)cc1 | 3.3µM* | -3% | -10% | -1% | -24%
OC(CN1CC=C(c2ccccc2)CC1)c1ccccc1 (stereo not given) | ? | 0% | 21% | -18% | ?
Cc1ccc(S(=O)(=O)NC2=C(N3CCN(c4ccccc4F)CC3)C(=O)c3ccccc3C2=O)cc1 | ? | -6% | 16% | ? | ?
